PubChem BioAssay AID485341 (National Center for Advancing Translational Sciences (NCATS), 2010)
The campaign covered roughly 330,000 compounds. About 1,700 (0.52%) were called active. What follows is part of a selection rich in actives, with near analogues and random picks from the rest. A number with no mark means an inactive call. Calls come from the whole dose curve; as a rule, active = well fitted inhibition curve with a large enough effect; inconclusive = small, poorly fitted or top-dose-only effect; inactive = no such curve, though single readings can be large or run the other way.

target: Beta-lactamase (Escherichia coli (strain K12)) (UniProt P00811); test: qHTS Inhibitors of AmpC Beta-Lactamase (assay without detergent); settings: AmpC nitrocefin hydrolysis, absorbance 480 nm, 0.0001% Triton; series mostly up to 57.1 µM; activity change, negative = inhibition: at the top concentration; note: nearly all actives have a fitted effect of over 20% in size
Sequence (P00811 whole entry, looked up): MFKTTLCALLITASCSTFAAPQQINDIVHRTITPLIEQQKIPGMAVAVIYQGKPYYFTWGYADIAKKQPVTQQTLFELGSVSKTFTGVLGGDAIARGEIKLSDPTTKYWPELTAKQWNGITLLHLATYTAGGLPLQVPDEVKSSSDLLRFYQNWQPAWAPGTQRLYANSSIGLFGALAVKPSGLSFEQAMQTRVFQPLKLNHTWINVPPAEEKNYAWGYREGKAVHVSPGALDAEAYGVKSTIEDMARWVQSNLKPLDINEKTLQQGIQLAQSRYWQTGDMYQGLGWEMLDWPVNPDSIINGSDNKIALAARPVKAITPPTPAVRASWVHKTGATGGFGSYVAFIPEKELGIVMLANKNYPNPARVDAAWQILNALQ
Description: NIH Molecular Libraries Probe Production Network [MLPCN] NIH Chemical Genomics Center [NCGC] Assay Provider: Professor Brian Shoichet, UCSF Assay Overview: This aggregation profiling approach exploits the sensitivity of aggregate formation to detergent. Inhibition of b-lactamase is measured in the presence and absence of 0.01% Triton X-100. This particular assay had the prescence of 0.01% Triton X-100. See Pubchem assay "Promiscuous and Specific Inhibitors of AmpC Beta-Lactamase (assay without detergent)" for related screen. Compounds that inhibit only in the absence of detergent are considered likely promiscuous aggregators. A screen of 1,030 compounds was performed in Brian Shoichet's lab in 96-well format. AmpC activity was measured by following the absorbance at 480 nm. Nitrocefin is a chromogenic substrate: while nitrocefin is yellow (lmax 390 nm), the product of its hydrolysis is red (lmax 486 nm, 17,000 M-1). AmpC beta lactamase was provided by Shoichet Lab, UCSF.
Buffer: 20 mM phosphate buffer, pH 7.0 Triton X-100: No Detergent screen: 0.0001%, Detergent screen: 0.01%. Reagents/Controls: Buffer in columns 3 and 4 as negative control (no enzyme). 5.3 nM AmpC in columns 1, 2, 5-48. Titration of UCSF compound 9 control (from 10 mM, then 1:2) pin-transferred to column 2. Column 1 is neutral (100% activity). Assay Steps: Six uL of reagents were dispensed to 1536-well Greiner black clear bottom plates. Compounds and controls (23 nL) were transferred via Kalypsys PinTool. The plates were incubated for 15 min at room temperature, and then 2 uL of 800 uM solution of nitrocefin was added to start the reaction. The plates were immediately transferred to and read every 20 seconds for 4 min on ViewLux (Perkin-Elmer) High-throughput CCD imager using 480 nm absorbance protocol. During dispense, reagent bottles were kept submerged into 4 deg C water bath. Keywords: NIH Roadmap, MLSCN, MLI, MLSMR, qHTS, NCGC, AmpC Beta-Lactamase, Aggregation
Potency is the fitted concentration of half-maximal effect.

Structure (SMILES) | activity change, negative = inhibition | Potency
Cn1c2cc(B(O)O)sc2c2cnn(Cc3ccccc3F)c(=O)c21 |  | 2.82 µM (active)
C/C(CC(C)C)=N\Oc1nc(C)cc(C)n1 | 2.75% | 
Cc1ccc(Sc2cc(N3CCOCC3)nc(-c3ccccc3)n2)cc1 | -32.1% | 
CCOCCn1[nH]c2ccccc2c1=O | -13% | 
O=c1cc(O)nc(SCc2ccccc2Cl)[nH]1 |  | 3.16 µM (active)
O=S(=O)(Nc1cccc(-c2ccc(N3CCOCC3)nn2)c1)c1ccc(Cl)c(Cl)c1 | -15.7% | 
Cc1ccc(Cc2cnc(N)s2)o1 | -19.5% | 
CCC1Oc2ccccc2N(CC(=O)NCCCN2CCN(CC)CC2)C1=O (stereo unspecified) | 1.42% | 
O=C(CSc1nnc(-c2cccs2)n1Cc1ccccc1)N1CCc2ccccc2C1 | -10.2% | 
O=C(/C=C/c1ccccc1)Oc1coc(CSc2ncccn2)cc1=O | -0.374% | 
CCO/C=C1\C(=O)N(c2ccc(OCC)cc2)C(=O)c2ccccc21 | -26.1% | 
CC(C)CN(C(=O)COC(=O)c1ccc2ccccc2c1)c1c(N)n(Cc2ccccc2)c(=O)[nH]c1=O | -12.6% | 
Cc1ccc2c(c1)C(c1ccccc1)N(C(=O)c1ccc(F)cc1)CC(=O)N2 (stereo unspecified) | -22.1% | 
CCCCn1c(N)c(N(CCOC)C(=O)COc2c(C)cccc2C)c(=O)[nH]c1=O | -17.2% | 
O=C(COC(=O)/C=C/c1cccs1)NC1CCCCC1 | -10.1% | 
Cc1oc2nc(SCC(=O)Nc3ccc(S(N)(=O)=O)cc3)nc(NC(=O)c3ccccc3)c2c1C | -28.2% | 
Cc1cc(O)c(C(=O)/C=C/c2c(F)c(F)c(F)c(F)c2F)c(=O)o1 |  | 11.2 µM (active)
COc1ccc(CNC(=O)CN2C(=O)NC3(CCCc4sccc43)C2=O)cc1 (stereo unspecified) | -9.03% | 
O=C(CCN1C(=O)C2C3CCC(C3)C2C1=O)Nc1ccc(Cl)cc1Cl (stereo unspecified) | 15.2% | 
Cc1ccc(C(C[N+](=O)[O-])c2c(C)cc3ccccn23)cc1 (stereo unspecified) |  | 22.4 µM (active)
O=C(NCC(c1ccco1)N1CCc2ccccc21)c1cccc(F)c1 (stereo unspecified) | -31.7% | 
COC(=O)C1=C(Nc2ccc(C)cc2)C=C(C)C(C(=O)OC)C1c1ccc(F)cc1 (stereo unspecified) | -25.5% | 
COc1ccc(N2CCN(C(=O)CNC(=O)c3ccc(Br)o3)CC2)cc1 | -0.595% | 
CCCOC(=O)c1[nH]c2c(c1C)C(=O)CC(c1cc(OC)c(OC)c(OC)c1)C2 (stereo unspecified) |  | 2.51 µM (active)
O=C(CNC1CCCCC1)NCC1(c2ccccc2)CCCC1 | -22.1% | 
Cc1ccccc1C(=O)OC1OC(=O)C(Cl)=C1Nc1ccccc1 (stereo unspecified) |  | 6.31 µM (active)

Structure (SMILES) | activity change, negative = inhibition | Potency
Cc1ccccc1C(=O)Nc1ccccc1NC(=O)c1ccccc1C | -28.1% | 
COc1cccc(/C=N/NC(=O)c2[nH]nc3c2CCc2ccccc2-3)c1O |  | 5.62 µM (active)
Cc1ccc(-n2c(C)cc(/C=C(\C#N)C(=O)NCC3CCCO3)c2C)cc1 (stereo unspecified) | 116% | 
COc1cccc(Cn2cc(/C=N/NC(=O)c3cc(O)cc(O)c3)c3ccccc32)c1 |  | 7.94 µM (active)
C=C(C)Cn1c(N2CCN(CC)CC2)nc2c1c(=O)[nH]c(=O)n2C | -4.72% | 
COC(=O)C1=C(Nc2ccc(OC)cc2)C=C(C)C(C(=O)OC)C1c1ccc(C)cc1 (stereo unspecified) | 7.69% | 
Cc1cc(C(=O)N/N=C/c2ccc(O)c([N+](=O)[O-])c2)c(C)n1-c1ccc(F)cc1 |  | 17.8 µM (active)
COCCn1c(CN(Cc2ccccc2)Cc2ccccc2)nc2c1c(=O)n(C)c(=O)n2C | 176% | 
O=C(CN(c1cccc(Cl)c1)S(=O)(=O)c1ccccc1)NN=C1CCCC1 | -55.4% | 
O=C(CCc1ccccc1F)N1CCN(c2ccccc2)CC1 | 12.6% | 
CCC(C)Cn1c(O)cc2nn(-c3nc4ccccc4s3)c(=O)c-2c1C (stereo unspecified) |  | 17.8 µM (active)
CC(C)C(=O)Nc1nnc(Sc2ccc(N(C)C)cc2)s1 | -52% | 
O=C(NCc1ccccc1Cl)C(=O)NCC1CCCN1S(=O)(=O)c1cccs1 (stereo unspecified) | 68% | 
CCC[C@H]1CCCC/C=C\CCCC(=O)OCCN1C(=O)OC(C)(C)C | 78.3% | 
CCOC(=O)c1sc(NC(=O)CSc2nc(O)c(Cc3ccccc3)c(=O)[nH]2)nc1C |  | 15.8 µM (active)
Cc1nnc(SCC2=C(C(=O)O)N3C(=O)C(NC(=O)Cn4nc(C)c(Cl)c4C)C3SC2)s1 (stereo unspecified) | 1.18% | 
O=C(COC(=O)c1ccccc1Cl)NC1CCCCCCC1 | -39.4% | 
Cc1nn(Cc2ccc(F)cc2)c(C)c1NC(=O)c1cccnc1Cl | -7.61% | 
Cc1cc(NC(=O)CSCc2nc(-c3cccc(Cl)c3)oc2C)no1 | -10.7% | 
Clc1cccc(CN2COc3c(cc(Cl)c4cccnc34)C2)c1 |  | 35.5 µM (active)
O=C(COc1ccc([N+](=O)[O-])cc1)Nc1cccc(C(=O)Nc2ccccc2C(=O)O)c1 | 0.212% | 
COC(=O)Nc1ccc(S(=O)(=O)N2CCN(CCN3C(=O)C4C5C=CC(C5)C4C3=O)CC2)cc1 (stereo unspecified) | 47.2% | 
CC(C)(C)OC(=O)C1=C(CO)CS[C@@H]2[C@H](NC(=O)Cc3ccccc3)C(=O)N12 | -11.7% | 
C=CCC1=C/C(=C\c2c(N)n3nc(CC(=O)N4CCOCC4)sc3nc2=O)C=C(OC)C1=O | 26.6% | 
CCn1c2ccccc2c2cc(NC(=O)Nc3ccc([N+](=O)[O-])cc3C)ccc21 | -19.7% | 
O=C1c2ccccc2NC(c2ccccn2)N1NS(=O)(=O)c1ccccc1 (stereo unspecified) | -11.1% | 

Structure (SMILES) | activity change, negative = inhibition | Potency
O=C(NCc1ccc(Cl)cc1)C1CCN(S(=O)(=O)c2cccs2)CC1 | -18.9% | 
CCCCn1c(SCC(=O)N2CCCC2=O)nc2cc(S(N)(=O)=O)ccc21 | 6.34% | 
O=S(=O)(c1ccc(SCc2ccccc2)nc1)N1CCCCCC1 | -28.9% | 
COc1cccc(CNC(=O)CN(C)S(=O)(=O)c2ccc3c(c2)c(=O)n(C)c(=O)n3C)c1 | 19.8% | 
Cc1nc(SCC(=O)N2CCc3ccccc3C2)c2c(C)c(C)sc2n1 |  | 0.158 µM (active)
Cc1ccccc1-c1nc(CS(=O)(=O)CC(=O)NC(C)c2ccccc2)c(C)o1 (stereo unspecified) | 17.9% | 
Cc1nc(SCC(=O)N2CC(=O)Nc3ccccc32)c2c(C)c(C)sc2n1 | 1.58% | 
O=C1C(Cl)=C(N2CCOCC2)C(=O)N1c1ccccc1 | -18.7% | 
O=C(CN1C(=O)NC2(CCCCC2)C1=O)NCCC1=CCCCC1 | -12.1% | 
COc1ccc(CC(=O)N[C@@H]2c3cc(OC)c(OC)cc3C[C@H]2OCc2ccccc2)cc1 | 142% | 
COCCCNC(=S)N1CCN(c2nc(-c3cccc(OC)c3)cs2)CC1 | 136% | 
CCCCN(C(=O)C1CCC1)c1c(N)n(Cc2ccccc2)c(=O)[nH]c1=O | -7.77% | 
CC1CN(c2nc(-c3ccccc3)nnc2-c2ccccc2)CC(C)O1 (stereo unspecified) | 23.1% | 
CCOCCCNC(=O)c1ccc(CS(=O)(=O)c2cccc(C(F)(F)F)c2)o1 | 16.8% | 
COc1ccc(CSc2nnnn2-c2ccc(O)cc2)cc1F |  | 22.4 µM (active)
CC(C)CCn1c(CN(C)Cc2ccccc2)nc2c1c(=O)n(C)c(=O)n2C | 87% | 
O=C1Cc2cc(S(=O)(=O)Nc3cccc(F)c3)ccc2N1 | -41.8% | 
Cc1ccccc1C(=O)O | -15.1% | 
Cn1c(=O)n(C)c2cc(NS(=O)(=O)c3ccc(F)cc3)ccc21 | -28.5% [at 2.29 µM] | 
COc1ccc(CCNC(=O)C(=O)NCC2CCCN2S(=O)(=O)c2cccs2)cc1OC (stereo unspecified) |  | 31.6 µM (active)
COc1ccc(-n2c(SCC(=O)NCc3ccco3)nnc2-c2c[nH]c3ccccc23)cc1 |  | 3.55 µM (active)
CSc1ccccc1NC(=O)C(C)N1C(=O)c2ccccc2S1(=O)=O (stereo unspecified) | -13.6% | 
O=C(NCCc1ccco1)C(=O)NCCC1CCCCN1S(=O)(=O)c1ccccc1 (stereo unspecified) | -16.1% | 
CC1CCCN(Cc2nc3c(c(=O)n(C)c(=O)n3C)n2CC(=O)c2ccccc2)C1 (stereo unspecified) | 123% | 
Cn1c2c(c(=O)n(C)c1=O)C(c1cccc([N+](=O)[O-])c1)Nc1ccccc1O2 (stereo unspecified) | -8.07% | 
COCCn1c(CN2CCC(Cc3ccccc3)CC2)nc2c1c(=O)n(C)c(=O)n2C | 0.0682% | 

Structure (SMILES) | activity change, negative = inhibition | Potency
CCCn1nc2cc(C(=O)NCc3ccccc3)ccc2c1OCC | 21.7% | 
O=C1OC(NC(=O)c2ccccc2)C(N2CCOCC2)=C1Cl (stereo unspecified) | -19.8% | 
Cc1ccc(-n2c(C)cc(C(=O)CSc3nnc4ccccn34)c2C)cc1 | -0.189% | 
O=C(CCc1ccccc1Cl)Nc1ccc(S(=O)(=O)Nc2nccs2)cc1 | -31.9% | 
O=[N+]([O-])c1ccc(N2CCN(S(=O)(=O)c3ccccc3)CC2)cc1N1CCc2ccccc2C1 | -9.35% | 
O=C(NCCc1csc(-c2ccccc2)n1)c1ccccc1F | -2.06% | 
COc1ccc(-c2cc(C(=O)N(C)CC(=O)Nc3ccccc3Cl)c3ccccc3n2)cc1OC | 86.4% | 
CSc1ccc(S(=O)(=O)Nc2cccc(F)c2)cc1 |  | 0.251 µM (active)
Nc1cc(N2CCCCCC2)c2nonc2c1[N+](=O)[O-] | -9.46% | 
Cc1csc(=O)n1CC(=O)OCC(=O)N(CC(C)C)c1c(N)n(Cc2ccccc2)c(=O)[nH]c1=O | -26.2% | 
CC1=CC2=NC(=O)CC(C)(C(=O)N(CC(=O)NC(C)(C)C)Cc3ccccc3)N2C=C1 (stereo unspecified) | -1.38% | 
CCC(C(=O)Nc1ncccn1)(C(F)(F)F)C(F)(F)F | -12.8% | 
Cc1ccc(CNC(=O)CC(NC(=O)c2ccccc2)c2ccccc2)cc1 (stereo unspecified) | -52.7% | 
COCCOC(=O)c1[nH]c2c(c1C)C(=O)CC(c1ccc(OC)cc1)C2 (stereo unspecified) | 19.4% | 
CCOc1c2ccc(C(=O)NCc3ccc(OC(F)(F)F)cc3)cc2nn1C | 46% | 
CCCc1noc2c1/C(=N\O)CCC2 | -15.6% | 
CC(C)CC1(C)NC(=O)N(CC(=O)Nc2ccc3c(c2)OCCO3)C1=O (stereo unspecified) | -18.8% | 
COc1cccc(Nc2nnc(SCC(=O)N3CC(=O)Nc4ccccc43)s2)c1 | -48.4% | 
CSc1ccc(CCNC(=O)CS(=O)(=O)Cc2nc(-c3ccccc3F)oc2C)cc1 | 21.8% | 
CCOC(=O)N1CCC(NC(=O)Cn2cc3c(n2)CCCCC3)CC1 |  | 35.5 µM (active)
O=C(COC(=O)c1ccccc1SCC(=O)NC1CCCCC1)NC1CCCCC1 | -20% | 
CCN=C1SC(CC(=O)Nc2ccc(C)cc2)C(=O)N1CC (stereo unspecified) | 2.59% | 
CCOC(=O)N1CCN(Cc2oc(CO)cc(=O)c2O)CC1 | -9.1% | 
